Screening data as filed in PubChem BioAssay.
sEH inhibitor – soluble epoxide hydrolase inhibitors, primary screen, biochemical, human sEH; Bifunctional epoxide hydrolase 2 (Homo sapiens), P34913; recombinant human sEH enzymatic activity assay; inhibition, % at 2 µM; 91,000 compounds, 0.34% hits; in the data active = inhibition above about 80%
sEH act – soluble epoxide hydrolase activators, primary screen, biochemical, human sEH; 91,000 compounds, 0.04% hits; purified human sEH enzymatic activity, activator screen; AID 717, 2007; activation, % at 2 µM; in the data active = activation above about 37%
Cav3 T inh – Cav3.2 calcium influx blockers – cell-based, Fluo-4 calcium fluorescence, FDSS, MLSMR library, primary screen; Cav3.2-expressing cells; active compounds read low; 100,000 compounds, 4% hits; Voltage-dependent T-type calcium channel subunit alpha-1H (Homo sapiens), O95180; B-score at 10 µM;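 active = single-dose well whose peak fluorescence ratio is a statistical outlier from its plate by either plate-standardised score or position-corrected B-score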
PostGolgi ctrl – growth inhibition of yeast control strain, primary screen, counter-screen for post-Golgi transport modulator project. efflux-deficient yeast background strain, growth absorbance A615, 16 h. inhibition, % at 10 µM. 98,000 compounds, 5% hits. AID 738, 2007
PostGolgi yeast – phenotypic screen on post-Golgi transport, primary screen; post-Golgi transport phenotypic cell assay; inhibition, % at 10 µM; 98,000 compounds, 0.9% hits; AID 739, 2007;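 note: yeast cells grown in 1536-well plates; yeast grown about 18 h at 30C before absorbance read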
Starred values were filed as active, the others as inactive; nt = not tested or not shown. An excerpt weighted towards active compounds, which were near 7.8% of everything screened. Cut-off read from the data, not from the text of the source, unless noted: active = inhibition above about 30%; inactive = the rest.

SMILES	sEH inhibitor	sEH act	Cav3 T inh	PostGolgi ctrl	PostGolgi yeast
O=C(Nc1cccc(Cl)c1)N1CCN2C(=O)c3ccccc3C12c1ccccc1 (stereo not given)	nt	nt	-6.6*	4	18
COc1ccc(N2CCC(CNC(=O)Nc3ccc(OC)cc3OC)C2)cc1 (stereo not given)	44	-46	nt	-9	-8
Cn1c(CSc2nc3ccccc3s2)nc2ccccc21	-1	2	-4.7*	16	-3
CC(C)c1nnc(NC(=O)c2c(O)c3cccc4c3n(c2=O)CCC4)s1	-7	8	-0.61	59*	80*
Cc1ccccc1NC(=O)c1ccc(CN2CCc3ccccc3C2)cc1	-2	4	-6.7*	12	-3
CCCOC(=O)c1ccc(-c2c(C)noc2-c2ccc(OC)cc2O)o1	4	-8	-4.4*	29	4
COc1ccc(C(c2nnnn2C2CCCCC2)N2CCN(c3ccc(OC)cc3)CC2)cc1 (stereo not given)	-5	3	-6.4*	16	14
Cc1nc2sc(C(c3cccs3)N3CCC(C(N)=O)CC3)c(O)n2n1 (stereo not given)	4	-4	0.49	-1	2
O=c1cc(CO)occ1OCc1cccc(F)c1	-4	3	0.14	33*	11
COCCn1c(=O)[nH]c2cc(C(=O)NCCc3ccc(OC)c(OC)c3)ccc2c1=O	nt	nt	1	34*	-2
O=C1Nc2ccccc2/C1=N\c1sc2c(c1C(=O)Nc1ccccc1)CCCC2	1	4	-0.62	nt	nt
Cn1c(=O)c2c(nc(NCc3ccc4c(c3)OCO4)n2Cc2ccccc2)n(C)c1=O	6	-6	-6*	18	-5
CCOC(=O)c1ccc(NC(=S)Nc2ccccc2N)cc1	nt	nt	0.81	nt	nt
CCOc1ccc(Nc2cc(=O)oc3ccccc23)cc1	-2	1	1	48*	-1
Clc1ccc(Sc2cc(Cl)c(-c3ccccc3)nn2)cc1	-16	15	-3	59*	-12
Oc1c(Cl)cc(Cl)cc1C=Nc1ccc(Br)cc1	1	-1	-7.6*	14	-22
CCCOC(=O)NC(CC)COC(=O)Nc1cc(C)ccc1C (stereo not given)	-15	18	-0.86	33*	2
O=C(COc1ccc(-c2nnc(N3CCCCC3)c3ccccc23)cc1)N1CCCCC1	11	-8	-3.5	15	-1
CC(=O)c1c(C)cc(C)c(CSc2nc(C)cc(=O)[nH]2)c1C	nt	nt	-3.4	nt	nt
COC(=O)c1ccccc1NC(=O)c1sc(=S)n(C)c1N	2	-2	0.011	36*	-8
Cn1cccc1Cc1nnc(SCC(=O)Nc2cccc(F)c2)n1-c1ccc(F)cc1	nt	nt	-7.3*	14	-2
C=CCn1c(C(C)NC(=O)CCC)nc2ccccc21 (stereo not given)	6	-6	0.76	nt	nt
COc1ccc(NC(=O)CC2C(=O)N(c3cccc(OC)c3)C(=O)N2Cc2ccco2)cc1 (stereo not given)	nt	nt	1.8	nt	nt
CCN(CCNC(=O)CS(=O)(=O)Cc1nc(-c2cccc(OC)c2)oc1C)c1ccccc1	15	-15	-9*	13	-5
CNc1cnn(-c2ccccc2)c(=O)c1Cl	-17	18	0.35	-8	4
SMILES	sEH inhibitor	sEH act	Cav3 T inh	PostGolgi ctrl	PostGolgi yeast
CC(=O)Nc1cccc(NC(=O)CSc2nnc(Cc3cccn3C)n2-c2ccc(C)cc2)c1	nt	nt	-3.7	8	-5
O=C(NCC(c1cccnc1)N1CCN(c2ccc(F)cc2)CC1)c1ccco1 (stereo not given)	nt	nt	-0.33	nt	nt
CCOC(=O)C1CCCN(C(=O)c2cc3c(-c4cccc(OC)c4)nn(C)c3s2)C1 (stereo not given)	-4	2	-4.2*	8	-3
Cc1[nH]c2ccccc2c1SCC(=O)N1CCCc2ccccc21	1	1	-4.8*	26	6
O=C(COc1ccc(Cl)cc1Cl)Nc1nc2n(n1)C(c1ccccc1)CC(=O)N2 (stereo not given)	38	-40	-3.7*	-1	-4
Cc1ccc(-c2nsc3c(N4CCC(C(N)=O)CC4)ncnc23)cc1	nt	nt	nt	8	-7
COC(=O)[C@H](C)NC(=O)Nc1cccc(C(F)(F)F)c1	8	-4	0.38	6	12
CC1=Nn2c(nc(-c3ccccc3)c2-c2ccccc2)N(CC(N)=O)C(=O)C1	4	-3	0.003	2	-14
Cn1nc(C(F)(F)F)c(C(=O)Nc2ccc(F)cc2F)c1Sc1ccc(Cl)cc1	nt	nt	-0.41	-5	14
CN(C)c1ccc(N2[C@@H](CC(=O)O)c3cc(C(F)(F)F)ccc3S2(=O)=O)cc1	nt	nt	1	nt	nt
O=C(NCc1ccccc1)NS(=O)(=O)c1ccccc1Cl	nt	nt	0.86	-4	30*
